Results from PubChem BioAssay (NCATS).
Inconclusive results are not listed. Activity calls are given as the source filed them. Calls come from the whole dose curve; as a rule, active = well fitted curve in the direction sought with a large enough effect; inconclusive = small, poorly fitted or top-dose-only effect, or another doubt; inactive = no such curve, though single readings can be large; an effect the other way counts as inactive or inconclusive.

Experiments:
[1] = qHTS of pediatric cancer cell lines to identify multiple opportunities for drug repurposing: Primary screen for Rh18 cells (AID 1347102); note: nearly all actives have a fitted effect of over 65% in size
Summary of the method: (§1)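 Cells (500-1,000/well) in growth media were settled 5 h at 37 degrees C, then given compounds for 48 h. Viability was read as CellTiter-Glo luminescence. Primary runs used MIPE at 11 points (0.78 nM-46 µM) and NPC at 8 points (0.59 nM-46 µM); follow-ups used 11 points.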

[2] = qHTS of pediatric cancer cell lines to identify multiple opportunities for drug repurposing: Primary screen for RD cells (AID 1347104); note: nearly all actives have a fitted effect of over 55% in size
Summary of the method: (§2)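 Phenotypic viability qHTS, 48 h compound exposure, CellTiter-Glo luminescence read-out; multi-concentration dosing so that potency and efficacy derive directly from the primary screen's curves.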

[3] = qHTS of pediatric cancer cell lines to identify multiple opportunities for drug repurposing: Primary screen for MG 63 (6-TG R) cells (AID 1347105); note: nearly all actives have a fitted effect of over 50% in size
Summary of the method: as §2

[4] = qHTS of pediatric cancer cell lines to identify multiple opportunities for drug repurposing: Primary screen for control Hh wild type fibroblast cells (AID 1347106);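 note: series mostly up to about 46 µM; a drop in luminescence marks cytotoxicity and a rise apparent proliferation; nearly all actives have a fitted effect of over 55% in size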
Summary of the method: as §1

[5] = qHTS of pediatric cancer cell lines to identify multiple opportunities for drug repurposing: Primary screen for Rh30 cells (AID 1347107); note: series mostly up to about 46 µM; nearly all actives have a fitted effect of over 75% in size
Summary of the method: as §1

[6] = qHTS of pediatric cancer cell lines to identify multiple opportunities for drug repurposing: Primary screen for OHS-50 cells (AID 1347103); note: nearly all actives have a fitted effect of over 40% in size
Summary of the method: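 Cells (500-1,000/well) rested 5 h, then received compounds for 48 h; metabolically active cells were measured by CellTiter-Glo luminescence. Final concentrations spanned up to 46 µM (MIPE, 11-point) or 0.59 nM-46 µM (NPC, 8-point) in primary screens, 11-point in follow-ups.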

[7] = qHTS of pediatric cancer cell lines to identify multiple opportunities for drug repurposing: Primary screen for Rh41 cells (AID 1347108);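 note: series mostly up to about 46 µM; luminescence drop marks cytotoxic hits; nearly all actives have a fitted effect of over 70% in size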
Summary of the method: as §2

Measured: outcome

CNc1c2c(nn1C)CCCC2
not listed: [6] | [7]
inactive: all other assays above

CC(C)C[C@@H](N)C(=O)O
not listed: [2]
inactive: all other assays above

Cc1ccc(S(=O)(=O)NC(=O)NC2CCCCC2)cc1
not listed: [2]
inactive: all other assays above

COc1ccccc1Oc1c(NS(=O)(=O)c2ccc(C(C)(C)C)cc2)nc(-c2ncccn2)nc1OCCO
not listed: [4]
inactive: all other assays above

CC1(C)S[C@@H]2[C@H](NC(=O)C(C(=O)O)c3ccccc3)C(=O)N2[C@H]1C(=O)O (stereo partly drawn)
not listed: [2]
inactive: all other assays above

C/C=C/C(=O)N(CC)c1ccccc1C
not listed: [2] | [4]
inactive: all other assays above

Cc1cc(O)cc(C)c1Cl
not listed: [2]
inactive: all other assays above

NC(=O)CCCCC1CCSS1 (stereo not drawn)
not listed: [2] | [7]
inactive: all other assays above

CC(=O)N[C@H]1[C@H]([C@H](O)[C@H](O)CO)OC(C(=O)O)=C[C@@H]1N=C(N)N
not listed: [2]
inactive: all other assays above

CC(=O)Nc1ccc(C(=O)O)cc1
not listed: [2]
inactive: all other assays above

Cc1c(NC(C)C)c(=O)n(-c2ccccc2)n1C
not listed: [2]
inactive: all other assays above

O=C(NCC(O)CO)c1c(I)c(C(=O)NCC(O)CO)c(I)c(N(CCO)C(=O)CO)c1I (stereo not drawn)
not listed: [2] | [4]
inactive: all other assays above

Cc1cc(-n2nc3ccc(Cl)cc3n2)c(O)c(C(C)(C)C)c1
not listed: [2]
inactive: all other assays above

NCc1ccc(S(N)(=O)=O)cc1
not listed: [2]
inactive: all other assays above

C[C@@H](c1ncncc1F)C(O)(Cn1cncn1)c1ccc(F)cc1F (stereo partly drawn)
not listed: [2] | [7]
inactive: all other assays above

Cn1cc(C(=O)[C@@H]2CCc3nc[nH]c3C2)c2ccccc21
not listed: [6] | [7]
inactive: all other assays above

CCCCC1(COC(=O)CCC(=O)O)C(=O)N(c2ccccc2)N(c2ccccc2)C1=O
inactive: [1] | [6] | [3] | [5]

O=c1[nH]c(=O)c2ccccc2o1
not listed: [2]
inactive: all other assays above

CC(=O)Nc1ccccc1
not listed: [4]
inactive: all other assays above

C=CCOc1ccccc1OCC(O)CNC(C)C (stereo not drawn)
not listed: [6] | [7]
inactive: all other assays above

CN1CCCN=C1COC(=O)C(O)(c1ccccc1)C1CCCCC1 (stereo not drawn)
not listed: [2]
inactive: all other assays above

Cc1c(I)c(=O)n(-c2ccccc2)n1C
not listed: [4]
inactive: all other assays above

CC(=O)Oc1cccc(C)c1
not listed: [2]
inactive: all other assays above

COc1ccc2cc(CCC(C)=O)ccc2c1
not listed: [6] | [7]
inactive: all other assays above

CC[C@]12CCCN3CCc4c(n(c5ccccc45)[C@@](O)(C(=O)OC)C1)[C@@H]32
not listed: [2]
inactive: all other assays above

COc1ccc(Cc2cnc(N)nc2N)cc1OC
not listed: [2]
inactive: all other assays above

O=C(O)Cc1ccc(CCNS(=O)(=O)c2ccc(Cl)cc2)cc1
not listed: [4]
inactive: all other assays above

O=C(Cn1ccnc1[N+](=O)[O-])NCCO
not listed: [6] | [7]
inactive: all other assays above

NNC(=O)CP(=O)(c1ccccc1)c1ccccc1
not listed: [2] | [4]
inactive: all other assays above

C[N+]1(C)CCCC(OC(=O)C(O)(c2ccccc2)c2ccccc2)C1 (stereo not drawn)
not listed: [2]
inactive: all other assays above

NC(=O)NS(=O)(=O)c1ccc(N)cc1
not listed: [3] | [7]
inactive: all other assays above

Nc1ccc(C(=O)Oc2ccccc2)c(O)c1
not listed: [4] | [6]
inactive: all other assays above

CC(C)(C)NCC(O)COc1cccc2c1CCC(=O)N2 (stereo not drawn)
inactive: [1] | [2] | [3] | [5]

CCOc1cc(NC(C)=O)ccc1C(=O)OC
not listed: [6]
inactive: all other assays above
